Among all 310,000 compounds or so, about 14,000 (4.5%) showed an effect of 50% or more. Effects have a minus sign here. Shown is part of a subset that was picked to be rich in strong results.
molecular target: human ether-à-go-go-related gene (hERG) potassium channel (human, UniProt Q12809); experiment: primary screen, population patch clamp on CHO cells stably expressing hERG; higher = less effect of the substance
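Also: peak tail current of the secondary pulse compared with the same well before compound.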

human ether-à-go-go-related gene (hERG) potassium channel, sequence (Q12809 whole entry, looked up): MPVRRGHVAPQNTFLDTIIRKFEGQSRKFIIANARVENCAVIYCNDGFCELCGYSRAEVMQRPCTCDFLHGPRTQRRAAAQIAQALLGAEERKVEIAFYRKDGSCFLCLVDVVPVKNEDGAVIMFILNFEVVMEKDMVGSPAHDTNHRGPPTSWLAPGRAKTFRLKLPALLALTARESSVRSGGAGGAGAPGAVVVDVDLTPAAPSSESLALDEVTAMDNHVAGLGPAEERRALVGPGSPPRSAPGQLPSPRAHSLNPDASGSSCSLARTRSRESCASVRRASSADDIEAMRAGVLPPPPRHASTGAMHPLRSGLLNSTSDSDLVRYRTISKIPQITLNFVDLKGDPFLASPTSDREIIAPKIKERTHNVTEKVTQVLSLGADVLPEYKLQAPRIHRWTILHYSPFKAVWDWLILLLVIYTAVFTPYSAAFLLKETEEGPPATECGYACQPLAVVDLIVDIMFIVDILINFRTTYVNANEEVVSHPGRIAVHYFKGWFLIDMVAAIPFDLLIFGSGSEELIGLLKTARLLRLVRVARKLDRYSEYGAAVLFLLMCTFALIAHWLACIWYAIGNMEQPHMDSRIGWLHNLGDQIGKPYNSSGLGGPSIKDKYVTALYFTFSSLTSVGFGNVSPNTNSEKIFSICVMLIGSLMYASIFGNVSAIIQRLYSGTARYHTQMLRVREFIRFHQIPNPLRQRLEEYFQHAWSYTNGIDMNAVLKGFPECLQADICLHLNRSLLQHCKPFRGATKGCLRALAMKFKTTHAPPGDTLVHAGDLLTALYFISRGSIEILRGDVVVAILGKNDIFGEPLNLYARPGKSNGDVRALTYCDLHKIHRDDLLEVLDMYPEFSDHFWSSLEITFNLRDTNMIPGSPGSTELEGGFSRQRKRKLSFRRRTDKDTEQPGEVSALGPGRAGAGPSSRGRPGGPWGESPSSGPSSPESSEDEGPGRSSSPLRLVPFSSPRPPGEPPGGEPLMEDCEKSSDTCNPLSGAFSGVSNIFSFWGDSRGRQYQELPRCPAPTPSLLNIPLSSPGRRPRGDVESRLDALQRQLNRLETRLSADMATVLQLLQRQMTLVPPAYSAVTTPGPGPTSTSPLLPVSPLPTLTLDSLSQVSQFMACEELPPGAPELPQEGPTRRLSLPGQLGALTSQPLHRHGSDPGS

| Compound | hERG current change (%, negative = inhibition) at 10uM [%] |
| --- | --- |
| CCOC(=O)c1cccc(NC(=O)CCc2nnc3ccc(N4CCCCC4)nn23)c1 | 7.86 |
| Cc1ccc(OCCCCn2ccnc2C)c(C)c1.O=C(O)C(=O)O | -64.1 |
| Cc1ccc2c(Cl)c(C(=O)NCc3cccnc3)sc2c1 | -46.4 |
| Cc1onc(-c2c(F)cccc2Cl)c1C(=O)N1CCCc2ccccc21 | -21.5 |
| COc1ccccc1NC(=O)c1ccccc1-c1nc(-c2ccccc2OC)no1 | -57.7 |
| CC1(c2ccccc2)NC(=O)N(CC(=O)Nc2cc(S(=O)(=O)N3CCOCC3)ccc2Cl)C1=O (stereo not shown) | -7.82 |
| O=C(NCCO)c1ccc(Oc2ccc(C(F)(F)F)cc2[N+](=O)[O-])cc1 | -0.131 |
| CCSc1ccccc1C(=O)N1CCN(c2ccc([N+](=O)[O-])cc2)CC1 | -79.4 |
| COc1ccc(CCNC(=O)COC(=O)C2CCCCC2)cc1 | 7.11 |
| CC(=O)Nc1nc(-c2ccc(Cl)cc2)nc(C)c1C(C)=O | -19.8 |
| Clc1ccc(-[n+]2c(-c3cccc(Br)c3)[nH]c3nc4ccccc4nc32)cc1 | 13.5 |
| CCOC(=O)N1CCN(C(=O)C2CC(=O)N(c3ccccc3)C2)CC1 (stereo not shown) | 5.31 |
| CCN(CC(=O)NCc1ccco1)S(=O)(=O)c1ccc(F)cc1 | 5.61 |
| COc1cc(NC(=O)c2ccc(COCC(F)(F)F)o2)cc(OC)c1OC | -16.8 |
| O=C(N/C(=C\c1ccc(Cl)cc1)C(=O)N1CCOCC1)c1ccco1 | -31.4 |
| Cc1cc(C)c(NC(=O)C2CCN(C(=O)c3ccco3)CC2)c(C)c1 | 19.9 |
| CCOC(=O)C1CCN(Cc2cccc(Oc3ccc(Cl)cc3)c2)CC1 | 3.3 |
| CCc1ccc2oc(C(=O)NCC(c3ccc(OC)cc3)N3CCCCC3)c(C)c2c1 (stereo not shown) | -3.57 |
| CC(C)n1cc(CN2CCC(C(=O)Nc3ccc(Oc4ccccc4F)cc3)CC2)cn1 | -76.1 |
| Cc1cccn2c(=O)c3cc(C#N)c(=NC(=O)c4ccncc4)n(CCCOC(C)C)c3nc12 | -85.1 |
| COc1cccc(CC2(CO)CCCN(Cc3ccc(-c4ccco4)cc3)C2)c1 (stereo not shown) | -3.75 |
| COc1ccc(Cc2nnc(SCc3nc4ccccc4c(=O)[nH]3)n2C)cc1 | -11.9 |

| Compound | hERG current change (%, negative = inhibition) at 10uM [%] |
| --- | --- |
| CCOc1ccccc1NC(=O)Cn1c(=O)n(-c2ccccc2)c(=O)c2oc3ccccc3c21 | -16.4 |
| CCOCCCNC(=O)C(NC(=O)c1ccccn1)c1ccc(C)cc1 (stereo not shown) | -0.00042 |
| COc1cccc(CN2CC(C(=O)N3CCCC3)CCC2=O)c1 (stereo not shown) | 19.4 |
| Cc1ccc(S(=O)(=O)NCC(=O)N(CC(=O)NCC2CCCO2)Cc2ccc(Cl)cc2)cc1 (stereo not shown) | -11 |
| Cl.Nc1ccc2c(c1)oc1ccccc12 | 4.15 |
| CC[C@H](C)[C@H](NC(N)=O)C(=O)NCCc1ccc(OC)cc1 | -0.532 |
| Cc1ccc(C(=O)NCCOc2ccc(Cl)cc2)cc1 | 1.42 |
| Cc1nn(C)cc1CN1CCCC(C(=O)c2ccc(-c3ccccc3)c(F)c2)C1 (stereo not shown) | -15.3 |
| COc1ccc(OC)c(C2CC(=O)N3CN(c4ccccc4)CSC3=C2C#N)c1 (stereo not shown) | 9.38 |
| Cc1ccc(C)c(CSC2=NCCN2C(=O)Cc2ccc([N+](=O)[O-])cc2)c1 | -4.06 |
| CC(=O)c1ccc(OCC(=O)Nc2c(C)nn(-c3ccccc3)c2C)cc1 | -2.73 |
| CC(=O)c1ccccc1OCCCCN1CCCCC1.O=C(O)C(=O)O | -59.5 |
| CCCCNC(=S)NC(=O)c1ccc(Cl)cc1Cl | 22.7 |
| Cc1ccc(CN(C(=O)COc2ccc(C)c(C)c2)C2CCS(=O)(=O)C2)o1 (stereo not shown) | -53.6 |
| CS(=O)(=O)N1CCC(C(=O)NCc2ccco2)CC1 | 6.1 |
| Cl.OCCN1CCN(CCOc2cccc(Cl)c2)CC1 | -15.6 |
| Clc1ccc(CSc2nnc(-c3ccncc3)o2)c(Cl)c1 | 0.528 |
| O=C(COc1coc(CN2CCc3ccccc3C2)cc1=O)Nc1cccc([N+](=O)[O-])c1 | 2.89 |
| O=C(Cc1ccc(Cl)cc1)N1CCN(C(=O)c2ccco2)CC1 | -12.8 |
| CN(c1ccc(F)cc1)S(=O)(=O)c1ccc2[nH]cc(C(=O)O)c(=O)c2c1 | 13.8 |
| CCN(CC)CCCN(Cc1cc2cc(OC)ccc2[nH]c1=O)C(=O)Nc1ccccc1 | -55.3 |
